Measured values from PubChem BioAssay (Tox21).
Where “and” joins values, the source holds several entries; their conditions need not be identical. Identical values can stand only once. Results filed as inconclusive are left out. Where a call stands in place of a potency, no number is given. Some compounds were tested as several samples or in several runs, with calls that do not always agree. Calls of active or inactive are those of the source. The call rests on the fitted dose curve; in most records, active means well fitted inhibition curve with a large enough effect in the repeat runs; inconclusive means weak or mixed curves; inactive means no such curve, though single readings can be large or run the other way.

molecular target: Cytochrome P450 2D6 (Homo sapiens) (UniProt P10635); experiment: Cytochrome P450 Family 2 Subfamily D Member 6 (CYP2D6) small molecule antagonists: luciferase reporter qHTS assay (AID 1671196); conditions: P450-Glo CYP2D6 enzyme assay, luciferin luminescence, 1 h; series mostly up to 115 µM; further: nearly all actives have a fitted effect of over 50% in size
Method in brief: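 CYP2D6 enzyme–substrate mix was held with compound for 10 min at room temperature, then NADPH regeneration solution was added and the reaction ran 1 h at room temperature. Luciferin product was detected by luminescence after 20 min with detection reagent.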
Potency means the concentration at half of the fitted maximal effect.

Sequence of Cytochrome P450 2D6 (Homo sapiens) (P10635 whole entry, looked up): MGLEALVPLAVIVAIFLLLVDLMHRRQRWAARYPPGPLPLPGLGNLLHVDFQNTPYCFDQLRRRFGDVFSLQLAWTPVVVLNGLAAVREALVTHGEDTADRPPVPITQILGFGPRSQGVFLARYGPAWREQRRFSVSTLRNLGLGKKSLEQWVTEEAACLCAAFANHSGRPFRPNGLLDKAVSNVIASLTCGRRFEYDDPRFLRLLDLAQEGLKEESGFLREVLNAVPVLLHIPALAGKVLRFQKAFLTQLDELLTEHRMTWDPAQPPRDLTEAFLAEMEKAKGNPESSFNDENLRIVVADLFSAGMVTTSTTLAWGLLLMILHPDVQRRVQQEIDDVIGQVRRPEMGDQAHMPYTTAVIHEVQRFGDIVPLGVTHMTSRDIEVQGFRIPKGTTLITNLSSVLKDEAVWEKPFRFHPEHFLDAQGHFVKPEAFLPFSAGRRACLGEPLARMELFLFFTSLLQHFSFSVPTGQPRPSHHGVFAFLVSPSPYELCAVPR

Structure (SMILES) | Potency
Nc1ccccc1N | 36.4 µM (active) and 7.31 µM (active)
Cn1cnc([N+](=O)[O-])c1Sc1ncnc2nc[nH]c12 | 44.5 µM (active) and inactive
Cc1ccc(C)c(O)c1C | inactive
c1ccc2cc(Nc3ccc(Nc4ccc5ccccc5c4)cc3)ccc2c1 | inactive
O=c1oc(=O)c2cc3c(=O)oc(=O)c3cc12 | inactive
CCC(C)c1ccccc1O (stereo not given) | inactive
CCC(C)OC(=O)c1ccc(O)cc1 (stereo not given) | 63.3 µM (active)
O=[N+]([O-])c1ccc2c(c1)Cc1ccccc1-2 | inactive
O=C1c2cccc(O)c2C(=O)c2c(O)cccc21 | inactive
O=C(/C=C/C=C/c1ccc2c(c1)OCO2)N1CCCCC1 | 63.4 µM (active) and 44.8 µM (active)
O=C=Nc1ccc(Cc2ccc(N=C=O)cc2)cc1 | inactive
COc1cc([C@@H]2c3cc4c(cc3[C@H](O)[C@H]3COC(=O)[C@H]23)OCO4)cc(OC)c1OC | inactive
Brc1cc(Oc2cc(Br)c(Br)c(Br)c2Br)c(Br)c(Br)c1Br | inactive
CC(C)(C)NC(=O)[C@H]1CC[C@H]2[C@@H]3CC[C@H]4NC(=O)C=C[C@]4(C)[C@H]3CC[C@]12C | inactive
CCCC(=O)O | inactive
CCCCCCCCCCCO | inactive
Oc1ccc(O)cc1 | inactive
Cc1[nH]c(=O)c(C#N)cc1-c1ccncc1 | inactive
COc1ccc(OC)c(C(O)CNC(=O)CN)c1 (stereo not given) | inactive
c1ccc2c(c1)Oc1ccccc1S2 | inactive
Nc1ncn([C@@H]2O[C@H](CO)[C@@H](O)[C@H]2O)c(=O)n1 | inactive
CC(CCC(=O)O)(c1ccc(O)cc1)c1ccc(O)cc1 | inactive and 25.2 µM (active)
Cc1ccc(C(=O)c2cc(O)c(O)c([N+](=O)[O-])c2)cc1 | inactive

molecular target: Cytochrome P450 2C19 (Homo sapiens) (UniProt P33261); experiment: Cytochrome P450 Family 2 Subfamily C Member 19 (CYP2C19) small molecule antagonists: luciferase reporter qHTS assay (AID 1671197); conditions: P450-Glo CYP2C19 enzyme, luciferin luminescence, 1 h; series mostly up to 115 µM; further: nearly all actives have a fitted effect of over 65% in size
Method in brief: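 P450-Glo CYP2C19 screening system; proluciferin substrate; DMSO compound stocks; 10 min RT preincubation; NADPH regeneration, 1 h at 37C; luciferin detection reagent, 20 min RT; luminescence as RLU.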

Sequence of Cytochrome P450 2C19 (Homo sapiens) (P33261 whole entry, looked up): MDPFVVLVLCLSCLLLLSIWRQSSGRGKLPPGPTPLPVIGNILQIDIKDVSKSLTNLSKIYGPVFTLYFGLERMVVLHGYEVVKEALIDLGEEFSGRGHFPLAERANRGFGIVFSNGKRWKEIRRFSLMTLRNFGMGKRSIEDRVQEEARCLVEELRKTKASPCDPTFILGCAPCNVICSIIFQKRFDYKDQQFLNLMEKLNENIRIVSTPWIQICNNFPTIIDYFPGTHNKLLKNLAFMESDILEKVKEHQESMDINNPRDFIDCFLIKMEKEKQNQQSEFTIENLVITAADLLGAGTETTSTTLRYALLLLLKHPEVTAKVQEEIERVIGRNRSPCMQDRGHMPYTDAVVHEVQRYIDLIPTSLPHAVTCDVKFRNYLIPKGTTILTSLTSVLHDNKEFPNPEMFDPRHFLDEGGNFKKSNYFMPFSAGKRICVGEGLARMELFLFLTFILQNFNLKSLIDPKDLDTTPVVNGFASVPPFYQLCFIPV

Structure (SMILES) | Potency
Nc1ccccc1N | 40.9 µM (active) and 17.8 µM (active)
Cc1ccc(C)c(O)c1C | inactive
c1ccc2cc(Nc3ccc(Nc4ccc5ccccc5c4)cc3)ccc2c1 | inactive
c1ccc2c(c1)c1cccc3ccc4cccc2c4c31 | 88.8 µM (active) and inactive
OC[C@H]1O[C@@H]2O[C@H]3[C@H](O)[C@@H](O)[C@@H](O[C@H]4[C@H](O)[C@@H](O)[C@@H](O[C@H]5[C@H](O)[C@@H](O)[C@@H](O[C@H]6[C@H](O)[C@@H](O)[C@@H](O[C@H]7[C@H](O)[C@@H](O)[C@@H](O[C@H]8[C@H](O)[C@@H](O)[C@@H](O[C@H]1[C@H](O)[C@H]2O)O[C@@H]8CO)O[C@@H]7CO)O[C@@H]6CO)O[C@@H]5CO)O[C@@H]4CO)O[C@@H]3CO | 31.8 µM (active) and inactive
NNc1ccc(C(=O)O)cc1 | 32.1 µM (active) and 40.3 µM (active)
CCC(C)c1ccccc1O (stereo not given) | inactive
CCC(C)OC(=O)c1ccc(O)cc1 (stereo not given) | 35.8 µM (active) and 25.2 µM (active)
O=[N+]([O-])c1ccc2c(c1)Cc1ccccc1-2 | 22.4 µM (active) and 20 µM (active)
O=C1c2cccc(O)c2C(=O)c2c(O)cccc21 | 28.6 µM (active) and 38.9 µM (active)
Brc1cc(Oc2cc(Br)c(Br)c(Br)c2Br)c(Br)c(Br)c1Br | 10.1 µM (active) and inactive
CCCCCCCCCCCO | 20.5 µM (active) and inactive
CN(C)CCN(Cc1cccs1)c1ccccn1 | inactive
Oc1ccc(O)cc1 | inactive
c1ccc2sc(SSN3CCOCC3)nc2c1 | 17.8 µM (active)
COc1ccc(OC)c(C(O)CNC(=O)CN)c1 (stereo not given) | 20 µM (active) and 24.5 µM (active)
c1ccc2c(c1)Oc1ccccc1S2 | inactive and 71 µM (active)
COc1cccc2c1C(=O)c1c(O)c3c(c(O)c1C2=O)C[C@@](O)(C(=O)CO)C[C@@H]3O[C@H]1C[C@H](N)[C@H](O)[C@H](C)O1 | inactive
CC(CCC(=O)O)(c1ccc(O)cc1)c1ccc(O)cc1 | 71.8 µM (active) and 35.6 µM (active)
c1cc(-c2ccncc2)ccn1 | 35.9 µM (active)
Cc1ccc(C(=O)c2cc(O)c(O)c([N+](=O)[O-])c2)cc1 | inactive

molecular target: Cytochrome P450 2C9 (Homo sapiens) (UniProt P11712); experiment: Cytochrome P450 Family 2 Subfamily C Member 9 (CYP2C9) small molecule antagonists: luciferase reporter qHTS assay (AID 1671198); conditions: P450-Glo CYP2C9 enzyme assay, luciferin luminescence; series mostly up to 115 µM; further: nearly all actives have a fitted effect of over 50% in size
Method in brief: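 P450-Glo proluciferin substrate with CYP2C9 enzyme; 10 min RT preincubation, then NADPH regeneration 1 h at 37C; luciferin detection reagent 20 min RT, luminescence in relative luminescence units.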

Sequence of Cytochrome P450 2C9 (Homo sapiens) (P11712 whole entry, looked up): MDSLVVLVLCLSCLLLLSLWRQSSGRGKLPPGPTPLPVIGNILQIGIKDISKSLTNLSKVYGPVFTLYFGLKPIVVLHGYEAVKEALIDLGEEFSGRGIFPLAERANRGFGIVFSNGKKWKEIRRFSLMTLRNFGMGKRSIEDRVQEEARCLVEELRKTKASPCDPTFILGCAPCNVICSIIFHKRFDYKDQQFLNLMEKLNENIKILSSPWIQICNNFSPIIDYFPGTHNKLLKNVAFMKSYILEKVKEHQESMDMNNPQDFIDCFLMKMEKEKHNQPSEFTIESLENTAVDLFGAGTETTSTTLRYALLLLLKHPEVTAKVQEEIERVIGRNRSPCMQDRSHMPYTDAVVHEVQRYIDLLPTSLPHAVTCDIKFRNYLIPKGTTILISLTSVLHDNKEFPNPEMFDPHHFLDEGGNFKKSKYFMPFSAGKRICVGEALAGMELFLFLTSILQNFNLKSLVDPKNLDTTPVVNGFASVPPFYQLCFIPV

Structure (SMILES) | Potency | activity change, negative = inhibition
Cn1cnc([N+](=O)[O-])c1Sc1ncnc2nc[nH]c12 | inactive | 
c1ccc2cc(Nc3ccc(Nc4ccc5ccccc5c4)cc3)ccc2c1 | inactive | 
c1ccc2c(c1)c1cccc3ccc4cccc2c4c31 | inactive | 
Cc1cc2nc3c(=O)[nH]c(=O)nc-3n(C[C@H](O)[C@H](O)[C@H](O)CO)c2cc1C |  | -0.762% [at 23.6 µM] (inactive)
OC[C@H]1O[C@@H]2O[C@H]3[C@H](O)[C@@H](O)[C@@H](O[C@H]4[C@H](O)[C@@H](O)[C@@H](O[C@H]5[C@H](O)[C@@H](O)[C@@H](O[C@H]6[C@H](O)[C@@H](O)[C@@H](O[C@H]7[C@H](O)[C@@H](O)[C@@H](O[C@H]8[C@H](O)[C@@H](O)[C@@H](O[C@H]1[C@H](O)[C@H]2O)O[C@@H]8CO)O[C@@H]7CO)O[C@@H]6CO)O[C@@H]5CO)O[C@@H]4CO)O[C@@H]3CO | inactive | 
NNc1ccc(C(=O)O)cc1 | 10.2 µM (active) | 
O=c1oc(=O)c2cc3c(=O)oc(=O)c3cc12 | inactive | 
O=C(/C=C/C=C/c1ccc2c(c1)OCO2)N1CCCCC1 | 12.7 µM (active) and 35.6 µM (active) | 
O=C=Nc1ccc(Cc2ccc(N=C=O)cc2)cc1 | 6.98 µM (active) | 
COc1cc([C@@H]2c3cc4c(cc3[C@H](O)[C@H]3COC(=O)[C@H]23)OCO4)cc(OC)c1OC | 2.83 µM (active) and 2.19 µM (active) | 
CCCC(=O)O | inactive | 
CN(C)CCN(Cc1cccs1)c1ccccn1 | inactive | 
c1ccc2sc(SSN3CCOCC3)nc2c1 | 15.9 µM (active) and 11.2 µM (active) | 
Cc1[nH]c(=O)c(C#N)cc1-c1ccncc1 | 29.1 µM (active) | 
Nc1ncn([C@@H]2O[C@H](CO)[C@@H](O)[C@H]2O)c(=O)n1 | inactive | 
c1cc(-c2ccncc2)ccn1 | 40.3 µM (active) and 35.6 µM (active) | 
